Bioassay records: PubChem BioAssay, several laboratories
Compounds with a hit are over-represented: about 2.1% of the library has one in this group of screens.
aDG glyco act: alpha-DG glycosylation activation; activation, % at 10 µM; AID 624168; actives 0.22% (n = 360,000); Pro5-aDG cells, alpha-DG glycosylation AlphaScreen (IIH6); 0% Pro5, 100% B10-LARGE cell signal;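 active = activation of at least 8% versus controls, or a plate z-score of at least 8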;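 also: Pro5 are CHO cells carrying HIG-tagged alpha-DG that lacks glycosylation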
Gli-Sufu block: antagonists of Gli-Sufu signaling; Sufu-KO-LIGHT fibroblasts, Gli luciferase reporter luminescence; inhibition, % at 5 µM; actives 0.74% (n = 340,000);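 active = inhibition above about 55%, limit read from the data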
GalR3 antagonist: blocks the human galanin receptor 3; O60755; HEK293 GalR3-CNG cAMP membrane potential fluorescence; galR3 body fused to GalR1 C-terminus; inhibition, % at 3 µM; actives 0.44% (n = 360,000);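 active = inhibition above the screen-wide average plus 3 SD, cut at about 13% in these data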;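 also: forskolin and galanin both at EC90 stimulate the cells; cAMP rise reported by CNG channel membrane potential dye signal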
Target sequence (O60755 1-299 limits assumed): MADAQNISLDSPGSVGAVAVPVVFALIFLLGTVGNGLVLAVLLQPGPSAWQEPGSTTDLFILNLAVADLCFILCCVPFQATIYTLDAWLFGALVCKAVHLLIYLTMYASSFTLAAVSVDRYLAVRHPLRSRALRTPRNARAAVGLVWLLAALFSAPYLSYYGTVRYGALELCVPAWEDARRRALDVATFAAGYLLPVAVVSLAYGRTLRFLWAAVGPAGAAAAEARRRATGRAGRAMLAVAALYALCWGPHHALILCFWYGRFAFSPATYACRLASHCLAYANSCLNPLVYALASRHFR
COUP-TFII inh: inhibitors of human COUP-TFII (NR2F2). HEK293T NGFI-A luciferase reporter, luminescence. P24468. actives 0.7% (n = 370,000). AID 686940. inhibition, % at 8.6 µM;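 active = inhibition above a per-plate cutoff, mean inhibition of test wells between control levels plus 3 SD, cut at about 38% in these data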;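 also: cells cotransfected with COUP-TFII expression vector driving the NGFI-A reporter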
Env fusion inh: HIV envelope-mediated fusion inhibition; HeLa-JRFL Env/CEM21 cell fusion, luciferase; inhibition, % at 12.3 µM; actives 1.1% (n = 360,000); AID 651610;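 active = mean replicate inhibition score of at least 50 and every replicate individually at or above 50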
Each line names hits and unclear results; the compound was inactive in the other large screens; ! = not confirmed by another sample; [ ] = another dose, or the depositor's remark.

COc1ccc(NC(=O)N(C)C[C@H]2Oc3c(NS(C)(=O)=O)cccc3C(=O)N([C@@H](C)CO)C[C@@H]2C)cc1	none (no result: aDG glyco act, Gli-Sufu block, GalR3 antagonist, COUP-TFII inh)
Cc1ccccc1Cn1nc(C)c(NC(=O)c2noc3c2CC(C(C)(C)C)CC3)c1C (stereo not given)	Env fusion inh 56
COc1cccc(S(=O)(=O)N(C)C[C@H]2Oc3ncc(-c4cccc(C(=O)N(C)C)c4)cc3C(=O)N([C@H](C)CO)C[C@H]2C)c1	none (no result: aDG glyco act, Gli-Sufu block, GalR3 antagonist, COUP-TFII inh)
CC(C)(C)NC(=O)C1C(c2ccc(C(F)(F)F)cc2)=Nc2ccccc2N1C(=O)c1cccc(C(F)(F)F)c1 (stereo not given)	Env fusion inh 67 (no result: Gli-Sufu block)
Fc1cc2[nH]c(=S)[nH]c2cc1Cl	Env fusion inh 57
O=C(CCCOc1ccc(Cl)cc1Cl)Nc1cc(S(=O)(=O)N2CCOCC2)ccc1N1CCOCC1	Env fusion inh 79
COC(=O)C[C@H]1CC[C@@H]2[C@H](COc3ccc(NC(=O)c4ccccc4)cc3C(=O)N2C)O1	none (no result: aDG glyco act, Gli-Sufu block, GalR3 antagonist, COUP-TFII inh)
CC(C)c1ccc(NC(=O)C[C@H]2CC[C@H]3[C@@H](COc4ccc(NC(=O)Nc5ccc(F)c(F)c5)cc4C(=O)N3C)O2)cc1	Env fusion inh 70[16.7 µM] (no result: aDG glyco act, Gli-Sufu block, GalR3 antagonist, COUP-TFII inh)
O=[N+]([O-])c1cc(-c2nc(-c3ccncc3)no2)ccc1Cl	none
Cc1nn(Cc2ccc(Cl)c(Cl)c2)c(C)c1NC(=O)c1noc2c1CCCCC2	Env fusion inh 56
O=C(CSc1nc2ccccc2c(=O)n1Cc1ccc(Cl)cc1)NCc1cccs1	Env fusion inh 70
COc1ccc(NC(=O)COc2cc(C)cc(C)c2)cc1S(=O)(=O)N1CCCCC1	Env fusion inh 61
CCOc1ccccc1C(=O)NCC(=O)NNC(=O)CN(C)S(=O)(=O)c1ccc(Cl)cc1	Env fusion inh 69
CN(C)/C=N/C1=C(C#N)C(c2ccc(Br)cc2)c2ccc3ccccc3c2O1 (stereo not given)	Env fusion inh 59
C[C@@H]1CN([C@H](C)CO)C(=O)c2cc(NS(=O)(=O)c3cn(C)cn3)ccc2O[C@@H](C)CCCCO[C@H]1CN(C)Cc1ccc2c(c1)OCO2	none (no result: aDG glyco act, Gli-Sufu block, GalR3 antagonist, COUP-TFII inh)
O=C(CSc1nc2ccccc2c(=O)n1CCCN1CCOCC1)Nc1ccc(F)c(Cl)c1	Env fusion inh 71
CCCCCCCCCCCCCCCC[n+]1cccc(C(=O)N(CC)CC)c1	Gli-Sufu block 72!
COc1ccc(CCCC(=O)NCCc2ccccc2)c(C)c1	Env fusion inh 89
CC1=C(C(=O)NC(C)c2ccccc2)C2(CCC(C)CC2)OC1=O (stereo not given)	none
COc1ccc(CCC(=O)OCC(=O)c2c(N)n(CC(C)C)c(=O)n(C)c2=O)cc1	none
Cc1nn(C)cc1NC(=O)C[C@H]1CC[C@@H]2[C@@H](COc3ccc(NC(=O)C4CCC4)cc3C(=O)N2C)O1	Env fusion inh 60[16.7 µM] (no result: aDG glyco act, Gli-Sufu block, GalR3 antagonist, COUP-TFII inh)
O=C(N/N=C/c1c(O)ccc2ccccc12)c1ccc(Br)o1	Gli-Sufu block 66
Cc1noc(C)c1NC(=O)Nc1cccc2c1O[C@@H](CN(C)S(=O)(=O)c1ccc(Cl)cc1)[C@@H](C)CN([C@@H](C)CO)C2=O	none (no result: aDG glyco act, Gli-Sufu block, GalR3 antagonist, COUP-TFII inh)
Cc1cc(N2CCN(C(=O)Oc3ccc(C(F)(F)F)cc3)CC2)c2ccccc2n1	none (no result: aDG glyco act, Gli-Sufu block, GalR3 antagonist, Env fusion inh)
CO[C@@H]1CC[C@@H]2CCN(C)C(=O)C[C@@H](c3ccccc3)CN(C)C(=O)c3cc(C#N)ccc3OC[C@H]1O2	none (no result: aDG glyco act, Gli-Sufu block, GalR3 antagonist, COUP-TFII inh)
CC(C)C#Cc1ccc2c(c1)O[C@H](CN(C)C(=O)c1ccccn1)[C@@H](C)CN([C@H](C)CO)S2(=O)=O	none (no result: aDG glyco act, Gli-Sufu block, GalR3 antagonist, COUP-TFII inh)
C[C@H]1CN([C@@H](C)CO)C(=O)CCCn2cc(nn2)CO[C@H]1CN(C)C(=O)OCc1ccccc1	none (no result: aDG glyco act, Gli-Sufu block, GalR3 antagonist, COUP-TFII inh)
COc1ccc(Nc2ccc(C(F)(F)F)cc2[N+](=O)[O-])cn1	Env fusion inh 59
CCNC(=O)C[C@H]1CC[C@@H](NS(=O)(=O)c2ccc(C)cc2)[C@@H](CO)O1	none (no result: aDG glyco act, Gli-Sufu block, GalR3 antagonist, COUP-TFII inh)
CC(C)C(NS(=O)(=O)c1ccc2c(c1)C(C)(C)C(=O)N2C)C(=O)NCc1ccccc1Cl (stereo not given)	Env fusion inh 62
COc1cccc(S(=O)(=O)N[C@@H]2C=C[C@H](CC(=O)NCc3ccc(F)cc3)O[C@@H]2CO)c1	none (no result: aDG glyco act, Gli-Sufu block, GalR3 antagonist, COUP-TFII inh)
NC(=S)N/N=C/c1ccccc1O	none
Cc1cccn2c(=O)nc(SCC(=O)Nc3cccc4ccccc34)nc12	Env fusion inh 88
